# Laboratory results as given in paper PMC7862700, “An all-to-all approach to the identification of sequence-specific readers for epigenetic DNA modifications on cytosine”.
# Legend:
# Test in all cases: DAPPL (digital affinity profiling via proximity ligation, sequencing); 10 mM Tris-HCl pH 7.5, 50 mM NaCl, 1 mM DTT, 4% glycerol, room temperature, 30 min; GST-TFs on glutathione beads, 16-mer random dsDNA library, 0.1% formaldehyde crosslink after washing; high values mean tight binding
# FEV = molecular target: T1, FEV (Homo sapiens, UniProt Q99581 1-238); details: protein: recombinant; tags: N-terminal GST; dsDNA, one strand shown
# T1 sequence: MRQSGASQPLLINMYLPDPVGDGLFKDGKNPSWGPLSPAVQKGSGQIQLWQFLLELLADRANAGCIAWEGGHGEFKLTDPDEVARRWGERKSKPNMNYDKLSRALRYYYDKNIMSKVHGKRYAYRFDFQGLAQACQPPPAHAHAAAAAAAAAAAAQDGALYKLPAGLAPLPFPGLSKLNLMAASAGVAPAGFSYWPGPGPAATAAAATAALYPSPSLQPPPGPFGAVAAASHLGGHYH
# Method in brief: (§1)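 After expression in yeast as GST fusions, human transcription factors were bound to glutathione beads, DNA-barcoded and mixed with a tag-only sample. The pools were incubated with 200 nmole of a 16-mer random double-stranded DNA library in Tris/NaCl/DTT/glycerol buffer (30 min, room temperature), washed and crosslinked with 0.1% formaldehyde. Proximity ligation with BsaI/T4 ligase ran for 1 h at 37 °C, before PCR amplification and sequencing on an Illumina NextSeq500. Binding signal is a hexamer's read frequency for a factor divided by its frequency for the tag-only sample.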
# ETV5 = ETV5 (Homo sapiens, UniProt P41161 1-510); details: protein: recombinant; tags: N-terminal GST; dsDNA, one strand shown
# Chain of ETV5 (P41161 whole entry): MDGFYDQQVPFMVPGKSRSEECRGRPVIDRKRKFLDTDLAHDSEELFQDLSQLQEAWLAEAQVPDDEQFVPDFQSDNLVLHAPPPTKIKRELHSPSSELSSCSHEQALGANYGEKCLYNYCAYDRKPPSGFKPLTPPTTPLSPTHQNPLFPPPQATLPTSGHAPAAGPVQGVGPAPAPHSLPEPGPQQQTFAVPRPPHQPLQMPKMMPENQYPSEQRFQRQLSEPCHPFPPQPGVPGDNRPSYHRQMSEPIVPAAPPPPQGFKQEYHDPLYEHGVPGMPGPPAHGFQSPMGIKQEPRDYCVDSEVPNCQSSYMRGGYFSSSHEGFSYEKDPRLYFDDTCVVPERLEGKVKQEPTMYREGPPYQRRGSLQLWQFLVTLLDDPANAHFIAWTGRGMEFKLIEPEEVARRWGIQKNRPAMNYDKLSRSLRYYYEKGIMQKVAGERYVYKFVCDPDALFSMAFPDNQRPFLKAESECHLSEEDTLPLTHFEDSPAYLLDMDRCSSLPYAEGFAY
# Method in brief: as §1
# HSF1 = HSF1 (Homo sapiens, UniProt Q00613 1-529); details: protein: recombinant; tags: N-terminal GST; chain copies: 3; dsDNA, one strand shown
# Chain of HSF1 (Q00613 whole entry): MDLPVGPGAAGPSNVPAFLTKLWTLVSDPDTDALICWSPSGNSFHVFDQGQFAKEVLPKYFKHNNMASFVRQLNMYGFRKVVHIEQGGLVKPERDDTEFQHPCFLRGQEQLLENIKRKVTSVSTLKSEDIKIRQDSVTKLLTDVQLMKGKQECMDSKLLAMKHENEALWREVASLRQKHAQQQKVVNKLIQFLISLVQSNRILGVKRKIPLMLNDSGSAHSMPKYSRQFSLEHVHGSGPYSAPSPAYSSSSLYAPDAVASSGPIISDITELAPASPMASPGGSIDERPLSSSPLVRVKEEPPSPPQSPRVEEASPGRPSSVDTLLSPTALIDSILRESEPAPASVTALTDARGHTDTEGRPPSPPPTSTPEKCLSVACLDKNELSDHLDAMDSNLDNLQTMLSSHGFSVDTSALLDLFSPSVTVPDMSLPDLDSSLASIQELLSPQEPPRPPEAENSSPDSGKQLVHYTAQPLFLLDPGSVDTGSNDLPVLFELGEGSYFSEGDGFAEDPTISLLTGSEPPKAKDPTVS
# Method in brief: as §1
# SPIC = molecular target: T2, SPIC (Homo sapiens, UniProt Q8N5J4 1-248); details: protein: recombinant; tags: N-terminal GST; dsDNA, one strand shown
# T2 sequence: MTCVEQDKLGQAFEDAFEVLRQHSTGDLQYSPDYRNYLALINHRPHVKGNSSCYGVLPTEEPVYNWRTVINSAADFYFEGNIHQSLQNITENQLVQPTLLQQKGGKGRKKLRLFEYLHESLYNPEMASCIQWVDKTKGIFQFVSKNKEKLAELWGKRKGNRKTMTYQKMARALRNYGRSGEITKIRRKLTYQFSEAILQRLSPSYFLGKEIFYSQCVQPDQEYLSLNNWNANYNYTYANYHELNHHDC
# Method in brief: as §1
# ELF4 = ELF4 (Homo sapiens, UniProt Q99607 1-663); details: protein: recombinant; tags: N-terminal GST; dsDNA, one strand shown
# Chain of ELF4 (Q99607 whole entry): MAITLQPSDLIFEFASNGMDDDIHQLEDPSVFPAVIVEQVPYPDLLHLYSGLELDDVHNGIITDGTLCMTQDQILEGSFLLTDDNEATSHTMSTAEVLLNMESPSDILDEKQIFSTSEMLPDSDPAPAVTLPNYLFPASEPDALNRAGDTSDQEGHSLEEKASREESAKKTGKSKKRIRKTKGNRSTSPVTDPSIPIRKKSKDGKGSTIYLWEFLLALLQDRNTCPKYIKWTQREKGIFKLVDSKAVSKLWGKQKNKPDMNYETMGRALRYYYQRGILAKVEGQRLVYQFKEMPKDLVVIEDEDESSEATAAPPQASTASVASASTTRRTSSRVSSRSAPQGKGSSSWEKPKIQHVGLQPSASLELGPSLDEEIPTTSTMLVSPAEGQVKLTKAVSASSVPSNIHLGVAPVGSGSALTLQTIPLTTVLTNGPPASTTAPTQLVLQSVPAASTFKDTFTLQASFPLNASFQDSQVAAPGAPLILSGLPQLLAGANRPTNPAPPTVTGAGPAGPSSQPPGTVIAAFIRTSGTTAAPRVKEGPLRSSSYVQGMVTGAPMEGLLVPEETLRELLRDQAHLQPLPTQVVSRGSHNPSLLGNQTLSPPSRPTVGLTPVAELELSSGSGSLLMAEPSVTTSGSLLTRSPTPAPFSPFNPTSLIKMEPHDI
# Method in brief: as §1
# ELK4 = molecular target: T3, ELK4 (Homo sapiens, UniProt P28324-2 1-405); details: protein: recombinant; tags: N-terminal GST; dsDNA, one strand shown
# T3 sequence: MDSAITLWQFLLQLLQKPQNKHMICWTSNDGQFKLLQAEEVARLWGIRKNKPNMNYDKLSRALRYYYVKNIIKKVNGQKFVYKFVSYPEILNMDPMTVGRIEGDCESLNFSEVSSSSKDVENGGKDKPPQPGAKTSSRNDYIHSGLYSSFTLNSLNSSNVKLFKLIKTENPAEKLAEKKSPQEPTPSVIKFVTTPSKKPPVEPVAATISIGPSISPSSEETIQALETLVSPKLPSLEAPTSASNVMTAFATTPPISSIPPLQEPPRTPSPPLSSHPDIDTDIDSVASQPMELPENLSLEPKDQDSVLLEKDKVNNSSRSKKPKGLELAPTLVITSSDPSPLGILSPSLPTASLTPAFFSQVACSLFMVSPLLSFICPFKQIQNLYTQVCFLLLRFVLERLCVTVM
# Method in brief: as §1
# ETV2 = molecular target: T4, ETV2 (Homo sapiens, UniProt O00321 1-342); details: protein: recombinant; tags: N-terminal GST; dsDNA, one strand shown
# T4 sequence: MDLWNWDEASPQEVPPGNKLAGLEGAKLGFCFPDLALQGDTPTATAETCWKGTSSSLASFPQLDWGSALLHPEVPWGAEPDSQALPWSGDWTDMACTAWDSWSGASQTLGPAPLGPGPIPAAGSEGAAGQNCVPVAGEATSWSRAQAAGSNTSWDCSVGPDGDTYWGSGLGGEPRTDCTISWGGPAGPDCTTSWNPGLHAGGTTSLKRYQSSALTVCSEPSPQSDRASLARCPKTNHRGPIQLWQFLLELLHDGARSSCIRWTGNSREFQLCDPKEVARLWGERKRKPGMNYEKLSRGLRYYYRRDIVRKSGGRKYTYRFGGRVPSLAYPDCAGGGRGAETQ
# Method in brief: as §1
# ELF3 = molecular target: T5, ELF3 (Homo sapiens, UniProt P78545 1-371); details: protein: recombinant; tags: N-terminal GST; dsDNA, one strand shown
# T5 sequence: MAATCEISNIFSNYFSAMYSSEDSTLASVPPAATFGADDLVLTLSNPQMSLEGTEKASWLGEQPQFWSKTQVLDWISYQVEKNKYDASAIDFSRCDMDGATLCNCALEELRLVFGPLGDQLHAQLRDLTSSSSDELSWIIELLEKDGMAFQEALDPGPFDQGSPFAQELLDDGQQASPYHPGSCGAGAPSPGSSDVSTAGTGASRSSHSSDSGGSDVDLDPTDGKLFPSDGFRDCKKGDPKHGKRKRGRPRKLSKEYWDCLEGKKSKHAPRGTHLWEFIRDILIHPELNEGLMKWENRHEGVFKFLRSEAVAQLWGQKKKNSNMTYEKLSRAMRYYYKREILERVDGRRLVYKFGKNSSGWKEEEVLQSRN
# Method in brief: as §1
# CRX = CRX (Homo sapiens, UniProt O43186 1-299); details: protein: recombinant; tags: N-terminal GST; dsDNA, one strand shown
# Chain of CRX (O43186 whole entry): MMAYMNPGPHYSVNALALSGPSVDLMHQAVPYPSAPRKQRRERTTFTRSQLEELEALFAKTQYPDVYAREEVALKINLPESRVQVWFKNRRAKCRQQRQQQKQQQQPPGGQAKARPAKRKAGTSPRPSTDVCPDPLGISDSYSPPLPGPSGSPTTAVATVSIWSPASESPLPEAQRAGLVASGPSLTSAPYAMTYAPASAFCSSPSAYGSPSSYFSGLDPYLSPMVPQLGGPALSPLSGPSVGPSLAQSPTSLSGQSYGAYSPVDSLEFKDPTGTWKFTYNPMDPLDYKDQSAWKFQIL
# Method in brief: as §1
# ETV1 = ETV1 (Homo sapiens, UniProt P50549 1-477); details: protein: recombinant; tags: N-terminal GST; dsDNA, one strand shown
# Chain of ETV1 (P50549 whole entry): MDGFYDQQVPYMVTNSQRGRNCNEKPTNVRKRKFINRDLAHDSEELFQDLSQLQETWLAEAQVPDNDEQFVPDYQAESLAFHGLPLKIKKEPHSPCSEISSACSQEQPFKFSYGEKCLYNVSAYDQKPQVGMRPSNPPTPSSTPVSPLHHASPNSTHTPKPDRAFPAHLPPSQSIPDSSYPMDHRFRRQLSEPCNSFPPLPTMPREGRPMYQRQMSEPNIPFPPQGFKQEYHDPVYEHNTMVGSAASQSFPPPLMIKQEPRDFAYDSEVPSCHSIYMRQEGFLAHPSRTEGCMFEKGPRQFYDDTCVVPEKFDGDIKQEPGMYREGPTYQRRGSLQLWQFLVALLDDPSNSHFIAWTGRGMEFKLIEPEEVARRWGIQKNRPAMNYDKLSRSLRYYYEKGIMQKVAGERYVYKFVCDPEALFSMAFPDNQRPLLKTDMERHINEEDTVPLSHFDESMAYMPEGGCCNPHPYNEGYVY
# Method in brief: as §1
# ERF = molecular target: T6, ERF (Homo sapiens, UniProt P50548 1-548); details: protein: recombinant; tags: N-terminal GST; dsDNA, one strand shown
# T6 sequence: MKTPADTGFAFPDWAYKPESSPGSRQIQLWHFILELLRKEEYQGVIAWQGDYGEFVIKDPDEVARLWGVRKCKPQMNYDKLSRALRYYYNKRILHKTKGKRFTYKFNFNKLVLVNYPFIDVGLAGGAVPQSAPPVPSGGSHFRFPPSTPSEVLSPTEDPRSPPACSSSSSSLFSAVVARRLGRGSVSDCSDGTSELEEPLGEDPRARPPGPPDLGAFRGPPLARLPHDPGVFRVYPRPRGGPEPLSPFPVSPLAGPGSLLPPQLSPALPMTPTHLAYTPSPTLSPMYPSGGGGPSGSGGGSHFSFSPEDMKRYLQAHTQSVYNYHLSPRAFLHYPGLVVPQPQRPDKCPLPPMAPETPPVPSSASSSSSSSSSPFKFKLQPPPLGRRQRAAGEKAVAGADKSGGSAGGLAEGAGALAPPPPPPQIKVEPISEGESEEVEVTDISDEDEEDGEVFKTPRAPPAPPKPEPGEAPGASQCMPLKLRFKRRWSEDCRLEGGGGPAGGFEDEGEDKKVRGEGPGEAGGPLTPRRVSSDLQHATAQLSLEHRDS
# Method in brief: as §1
# ETV3L = molecular target: T7, ETV3L (Homo sapiens, UniProt Q6ZN32 1-361); details: protein: recombinant; tags: N-terminal GST; dsDNA, one strand shown
# T7 sequence: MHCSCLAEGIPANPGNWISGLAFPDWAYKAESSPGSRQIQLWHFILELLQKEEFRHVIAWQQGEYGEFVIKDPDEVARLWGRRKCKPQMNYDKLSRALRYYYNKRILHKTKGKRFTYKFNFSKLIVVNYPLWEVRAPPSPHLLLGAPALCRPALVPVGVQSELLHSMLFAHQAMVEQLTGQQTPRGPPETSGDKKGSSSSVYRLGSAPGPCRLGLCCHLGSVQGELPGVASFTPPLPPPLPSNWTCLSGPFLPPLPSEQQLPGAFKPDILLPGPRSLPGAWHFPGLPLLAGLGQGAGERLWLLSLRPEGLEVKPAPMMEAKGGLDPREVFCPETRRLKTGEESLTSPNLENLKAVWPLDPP
# Method in brief: as §1
# ETS2 = molecular target: T8, ETS2 (Homo sapiens, UniProt P15036 1-469); details: protein: recombinant; tags: N-terminal GST; dsDNA, one strand shown
# T8 sequence: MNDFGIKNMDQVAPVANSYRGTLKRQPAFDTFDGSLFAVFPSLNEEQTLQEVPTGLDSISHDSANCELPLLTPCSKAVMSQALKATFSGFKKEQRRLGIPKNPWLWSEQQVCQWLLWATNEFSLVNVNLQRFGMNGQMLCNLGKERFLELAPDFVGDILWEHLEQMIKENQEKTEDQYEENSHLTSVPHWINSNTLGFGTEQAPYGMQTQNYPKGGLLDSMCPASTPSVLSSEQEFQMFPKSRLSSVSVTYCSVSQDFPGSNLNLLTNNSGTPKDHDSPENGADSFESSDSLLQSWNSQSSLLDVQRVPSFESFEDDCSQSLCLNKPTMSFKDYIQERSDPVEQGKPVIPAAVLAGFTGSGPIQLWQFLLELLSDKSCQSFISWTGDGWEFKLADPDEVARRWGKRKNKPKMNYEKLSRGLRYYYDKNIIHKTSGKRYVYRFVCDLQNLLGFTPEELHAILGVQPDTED
# Method in brief: as §1
# SPDEF = molecular target: T9, SPDEF (Homo sapiens, UniProt O95238 1-335); details: protein: recombinant; tags: N-terminal GST; dsDNA, one strand shown
# T9 sequence: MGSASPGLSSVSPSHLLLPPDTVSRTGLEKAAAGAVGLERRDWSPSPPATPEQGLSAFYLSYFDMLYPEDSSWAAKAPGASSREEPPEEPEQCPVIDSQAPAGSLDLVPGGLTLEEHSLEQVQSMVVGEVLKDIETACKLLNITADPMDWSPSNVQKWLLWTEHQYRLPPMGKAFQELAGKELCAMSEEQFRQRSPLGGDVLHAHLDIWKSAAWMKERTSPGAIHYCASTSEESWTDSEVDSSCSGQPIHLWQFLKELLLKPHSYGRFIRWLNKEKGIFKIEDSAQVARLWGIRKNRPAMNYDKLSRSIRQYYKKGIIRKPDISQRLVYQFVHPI
# Method in brief: as §1
# ETV7 = molecular target: T10, ETV7 (Homo sapiens, UniProt Q9Y603 1-341); details: protein: recombinant; tags: N-terminal GST; dsDNA, one strand shown
# T10 sequence: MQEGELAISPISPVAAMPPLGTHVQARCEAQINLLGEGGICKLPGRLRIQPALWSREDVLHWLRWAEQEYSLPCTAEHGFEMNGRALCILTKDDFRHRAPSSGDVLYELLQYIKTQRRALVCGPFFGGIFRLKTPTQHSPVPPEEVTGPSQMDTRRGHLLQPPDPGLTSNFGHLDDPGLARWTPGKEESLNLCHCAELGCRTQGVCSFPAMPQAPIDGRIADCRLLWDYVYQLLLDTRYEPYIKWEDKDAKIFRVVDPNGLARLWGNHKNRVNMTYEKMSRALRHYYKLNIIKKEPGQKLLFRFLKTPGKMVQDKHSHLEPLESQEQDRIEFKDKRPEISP
# Method in brief: as §1
# ELF5 = molecular target: T11, ELF5 (Homo sapiens, UniProt Q9UKW6-2 1-255); details: protein: recombinant; tags: N-terminal GST; dsDNA, one strand shown
# T11 sequence: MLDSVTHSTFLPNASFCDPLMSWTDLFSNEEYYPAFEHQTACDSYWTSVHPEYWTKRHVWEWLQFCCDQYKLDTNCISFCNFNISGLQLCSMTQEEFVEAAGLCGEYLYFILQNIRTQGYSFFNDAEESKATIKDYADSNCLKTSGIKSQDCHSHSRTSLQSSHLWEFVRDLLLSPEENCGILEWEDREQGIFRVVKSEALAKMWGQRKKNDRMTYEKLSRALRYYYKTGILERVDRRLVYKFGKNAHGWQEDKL
# Method in brief: as §1
# ETV3 = molecular target: T12, ETV3 (Homo sapiens, UniProt P41162-2 1-143); details: protein: recombinant; tags: N-terminal GST; dsDNA, one strand shown
# T12 sequence: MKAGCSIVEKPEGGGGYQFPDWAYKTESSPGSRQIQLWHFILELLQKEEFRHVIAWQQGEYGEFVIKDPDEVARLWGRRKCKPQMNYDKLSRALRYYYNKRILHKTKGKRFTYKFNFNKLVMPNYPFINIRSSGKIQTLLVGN
# Method in brief: as §1
# ETV6 = ETV6 (Homo sapiens, UniProt P41212 1-452); details: protein: recombinant; tags: N-terminal GST; dsDNA, one strand shown
# Chain of ETV6 (P41212 whole entry): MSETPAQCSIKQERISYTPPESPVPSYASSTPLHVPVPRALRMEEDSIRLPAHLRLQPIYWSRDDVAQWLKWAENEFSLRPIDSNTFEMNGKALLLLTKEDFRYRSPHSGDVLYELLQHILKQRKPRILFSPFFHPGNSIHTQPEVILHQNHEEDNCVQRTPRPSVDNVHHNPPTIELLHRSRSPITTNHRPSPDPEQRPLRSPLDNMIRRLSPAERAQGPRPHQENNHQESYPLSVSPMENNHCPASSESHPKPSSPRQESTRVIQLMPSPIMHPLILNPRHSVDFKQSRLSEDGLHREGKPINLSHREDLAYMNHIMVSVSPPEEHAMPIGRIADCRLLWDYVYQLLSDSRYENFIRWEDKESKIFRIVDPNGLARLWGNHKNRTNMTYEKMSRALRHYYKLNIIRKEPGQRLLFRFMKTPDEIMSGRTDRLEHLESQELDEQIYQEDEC
# Method in brief: as §1
sequence,measurement,setting,value
GTTCTA,binding signal,FEV,"1.26 fold enrichment (6-mer frequency, TF over GST control)"
same,binding signal,ETV5,"1.18 fold enrichment (6-mer frequency, TF over GST control)"
same,binding signal,HSF1,"2.94 fold enrichment (6-mer frequency, TF over GST control)"
same,binding signal,SPIC,"1.37 fold enrichment (6-mer frequency, TF over GST control)"
same,binding signal,ELF4,"1.31 fold enrichment (6-mer frequency, TF over GST control)"
same,binding signal,ELK4,"1.2 fold enrichment (6-mer frequency, TF over GST control)"
same,binding signal,ETV2,"1.17 fold enrichment (6-mer frequency, TF over GST control)"
same,binding signal,ELF3,"1.27 fold enrichment (6-mer frequency, TF over GST control)"
same,binding signal,CRX,"1.59 fold enrichment (6-mer frequency, TF over GST control)"
same,binding signal,ETV1,"1.11 fold enrichment (6-mer frequency, TF over GST control)"
same,binding signal,ERF,"1.27 fold enrichment (6-mer frequency, TF over GST control)"
same,binding signal,ETV3L,"1.2 fold enrichment (6-mer frequency, TF over GST control)"
same,binding signal,ETS2,"1.25 fold enrichment (6-mer frequency, TF over GST control)"
same,binding signal,SPDEF,"1.19 fold enrichment (6-mer frequency, TF over GST control)"
same,binding signal,ETV7,"1.2 fold enrichment (6-mer frequency, TF over GST control)"
same,binding signal,ELF5,"1.23 fold enrichment (6-mer frequency, TF over GST control)"
same,binding signal,ETV3,"1.19 fold enrichment (6-mer frequency, TF over GST control)"
same,binding signal,ETV6,"1.24 fold enrichment (6-mer frequency, TF over GST control)"
